S2 tox: cell viability loss in ATXN counter-screen. S2 cells (HEK-293 line with an ATXN2-luciferase reporter) viability, CellTiter-Fluor protease fluorescence, 24 h. Potency, µM (series often up to 56.7 µM), most hits filed as cytotoxic. 400,000 tested, 0.49% active. AID 651635; further: nearly all actives have a fitted effect of over 40% in size
HepG2 tox-1: HepG2 cytotoxicity, counter-screen for TGF-b inhibitors; AID 588856; 410,000 tested, 0.76% active; HepG2 CAGA-GFP viability, ATP luminescence, 18 h; Potency, µM (doses to about 46.1 µM), without a hit: top-dose activity change, negative = cytotoxicity, actives largely listed as cytotoxic
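CellTiter-Glo luminescence gave cytotoxicity after 18 hours at 37 degrees C. The cells were HepG2 CAGA-GFP in 1% FBS DMEM, stimulated with 500 pg/mL TGF-beta after compound addition. %Activity was normalised to no-cell wells (complete cell-killing) and DMSO (no toxicity), and curves were fitted and classified.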
TGFb SMAD3 inh: TGF-b pathway inhibition. HepG2 CAGA-GFP TGF-b/SMAD3 reporter, GFP fluorescence, 18 h; TGF-beta stimulated, 500 pg/mL final. Potency, µM (series often up to 46.1 µM), for the others: at the top dose activity, negative = inhibition, hits mostly inhibitors. 410,000 tested, 1.2% active; further: on the % scale 0 is the no-effect control and ±100 the full control effect; nearly all actives have a fitted effect of over 65% in size
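Cell-based qHTS in HEPG2 carrying a CAGA-GFP Smad reporter; compounds added before 500 pg/mL final TGF-beta, 18 h incubation at 37 degrees C, GFP fluorescence quantified per cell by imaging cytometry.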
ATXN2 expr inh: ATXN2 expression inhibition; HEK-293 ATXN2-luciferase reporter, luminescence, 24 h; Potency, µM (highest dose often 57 µM), inactives show top-dose activity change, negative = inhibition, actives largely listed as inhibitors; 360,000 tested, 0.72% active; further: on the % scale 0 is the no-effect control and ±100 the full control effect; nearly all actives have a fitted effect of over 55% in size
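ATXN2-luciferase reporter cells (luciferase flanked by upstream and downstream ATXN2 gene portions) were treated 24 h at 37 °C with compounds at up to 57 uM. SteadyGlo luminescence gave expression; GF-AFC fluorescence gave viability.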
ALOX12 inh: ALOX12 (human) lipoxygenase inhibition | P18054 | purified 12hLO, xylenol orange hydroperoxide absorbance | Potency, µM (titrated, usually from 108 µM), inactives show top-dose activity change, negative = inhibition, usual class: inhibitors | 580,000 tested, 1.1% active | AID 1671190; further: on the % scale 0 is the no-effect control and ±100 the full control effect
Target sequence (P18054 whole entry, looked up): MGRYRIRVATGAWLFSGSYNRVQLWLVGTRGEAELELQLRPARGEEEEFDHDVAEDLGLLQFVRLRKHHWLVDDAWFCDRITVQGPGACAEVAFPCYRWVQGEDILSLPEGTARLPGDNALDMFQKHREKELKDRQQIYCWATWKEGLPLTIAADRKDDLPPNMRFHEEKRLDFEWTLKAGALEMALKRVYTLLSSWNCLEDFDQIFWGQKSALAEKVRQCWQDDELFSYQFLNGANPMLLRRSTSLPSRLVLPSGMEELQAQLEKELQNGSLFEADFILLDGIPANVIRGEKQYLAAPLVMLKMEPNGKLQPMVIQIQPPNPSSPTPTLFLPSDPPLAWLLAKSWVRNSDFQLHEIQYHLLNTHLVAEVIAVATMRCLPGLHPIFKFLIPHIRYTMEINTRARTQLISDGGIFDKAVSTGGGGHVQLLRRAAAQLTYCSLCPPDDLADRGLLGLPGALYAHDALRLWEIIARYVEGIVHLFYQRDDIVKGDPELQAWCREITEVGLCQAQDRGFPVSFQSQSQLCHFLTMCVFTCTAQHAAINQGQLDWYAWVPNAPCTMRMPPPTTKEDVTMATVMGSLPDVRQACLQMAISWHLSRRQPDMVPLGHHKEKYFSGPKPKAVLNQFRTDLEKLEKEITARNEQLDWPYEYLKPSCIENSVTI
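Hydroperoxide product was detected by ferrous iron/xylenol orange as the 573 to 405 nm absorbance ratio. Arachidonic acid at 40 uM (final) was turned over for 30 min at room temperature by 150 nM human 12hLO, pH 7.0 Hepes buffer, after 15 min compound preincubation.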
TGFb CAGA inh: TGF-b pathway inhibition, cherry-pick retest; shares compounds with TGFb SMAD3 inh; HepG2 CAGA-GFP TGF-b reporter, GFP fluorescence, 18 h; cells stimulated with TGF-beta, 500 pg/mL; Potency, µM (highest dose often 46.1 µM), without a hit: at the highest dose activity, negative = inhibition, usual class: inhibitors; 1,600 tested, 63% active; further: on the % scale 0 is the no-effect control and ±100 the full control effect; nearly all actives have a fitted effect of over 65% in size
HepG2 tox-2: HepG2 cytotoxicity, TGF-b inhibitor counterscreen; shares compounds with TGFb SMAD3 inh; HepG2 CAGA-GFP viability, ATP luminescence, 18 h; cells stimulated with TGF-beta, 500 pg/mL; Potency, µM (titrated, usually from 46.1 µM), without a hit: at the top dose activity, negative = cytotoxicity, usual class: inhibitors; 1,600 tested, 27% active; further: on the % scale 0 is the no-effect control and ±100 the full control effect; nearly all actives have a fitted effect of over 70% in size
TGFb CCL64 inh: blocks TGF-b signaling in CCL64 reporter cells | Potency, µM (titrated, usually from 46.1 µM), for the others: at the top dose activity, negative = inhibition, actives largely listed as inhibitors | CCL64 CAGA-GFP reporter, TGF-b stimulated, GFP fluorescence, 18 h | shares compounds with TGFb SMAD3 inh | 1,600 tested, 41% active | AID 720536; further: nearly all actives have a fitted effect of over 65% in size
TGFb COP inh: blocks TGF-b signaling in HepG2 COP reporter; shares compounds with TGFb SMAD3 inh; HepG2 COP-GFP TGF-b reporter, GFP fluorescence, 18 h; cells stimulated by added recombinant TGF-beta; Potency, µM (series often up to 46.1 µM), for the others: at the top dose activity, negative = inhibition, actives largely listed as inhibitors; 1,600 tested, 3% active; AID 720537; further: nearly all actives have a fitted effect of over 70% in size
Active calls of the source: *; i = inactive; ? = inconclusive; . = no result shown; [ ] = another dose, or the depositor's remark. Compounds with a hit are over-represented: about 2.7% of the library has one in this group of screens. The call rests on the fitted dose curve; in most records, active means well fitted curve in the direction sought with a large enough effect; inconclusive means small, poorly fitted or top-dose-only effect, or another doubt; inactive means no such curve, though single readings can be large; an effect the other way counts as inactive or inconclusive. Potency means the concentration at half of the fitted maximal effect.

SMILES | S2 tox | HepG2 tox-1 | TGFb SMAD3 inh | ATXN2 expr inh | ALOX12 inh | TGFb CAGA inh | HepG2 tox-2 | TGFb CCL64 inh | TGFb COP inh
Cc1ccc(C(=O)Nc2cccc3[nH]c(C(F)(F)F)nc23)cc1 | i | -16% | 11µM* | -36% | 0% | 15µM* | ? | ? | 54%
COCC(=O)N(c1ccc(OC)cc1OC)C1C=CS(=O)(=O)C1 (centres undefined) | . | . | . | . | -12% | . | . | . | .
Cc1cc(C)c(Cn2c3ccccc3c3cnn(CC(=O)N4CCCCC4)c(=O)c32)c(C)c1 | i | 9% | -1% | -1% | -29% | . | . | . | .
CCCc1nnc(C[C@@H]2C[C@@H](C(C)C)[C@H](CNc3cccnc3)C=C2C)o1 | . | . | . | . | 112%[176 µM] | . | . | . | .
CC1=C(C(=O)N(C(C)C)C(C)C)CC(CC(=O)NC(c2ccccc2)c2ccccc2)C(=O)N1Cc1ccc(C(C)(C)C)cc1 (centres undefined) | i | 2% | 18µM* | ? | -4% | 9.2µM* | -27% | ? | 9%
O=C(Nc1cccc(F)c1)c1ccc(-n2cncn2)c2ccoc12 | ? | 0% | 20% | 10% | -11% | . | . | . | .
O=C(c1cccc(Cl)c1)N1CCCN(c2cn[nH]c(=O)c2Cl)CC1 | . | . | . | . | 1% | . | . | . | .
COc1ccc(C)cc1-n1c(SCC(=O)Nc2ccc(C(N)=O)cc2)nc2ccccc2c1=O | . | . | . | . | -7% | . | . | . | .
c1ccc(-c2noc(-c3cncnc3N3CCSCC3)n2)cc1 | . | . | . | . | 49% | . | . | . | .
CC(C)CN1CCn2c(nc3cc(C(=O)NC(C)C)ccc32)C1 | . | . | . | . | 2% | . | . | . | .
CC(C)(C)c1nnc(NC(=O)CCS(=O)(=O)c2ccccc2)s1 | ? | 6% | 7.1µM* | 28% | -24% | 3.7µM* | -10% | ? | 30%
Cn1ccnc1C(NC(=O)Nc1ccc(F)cc1)c1ccccc1F (centres undefined) | . | . | . | . | -2% | . | . | . | .
NC(=O)CC(NC(=O)Cc1cccc2ccccc12)c1ccc(N2CCC(Br)CC2)c([N+](=O)[O-])c1 (centres undefined) | ? | -28% | 13µM* | ? | -1% | ? | -12% | ? | -5%
CN(C)c1cccc(C(=O)NNC(=O)c2ccccc2F)c1 | . | . | . | . | 3% | . | . | . | .
COc1cc(CNC(=O)CC2Sc3ccccc3NC2=O)ccn1 (centres undefined) | . | . | . | . | -5% | . | . | . | .
O=S(=O)(Nc1ccc2c(c1)OCCO2)c1ccc2oc3ccccc3c2c1 | i | -32% | 10µM* | -39% | -5% | 23µM* | ? | ? | 36%
NS(=O)(=O)c1cccc(NC(=O)c2cccc(N3C(=O)c4ccccc4C3=O)c2)c1 | i | 10% | -13% | 2% | 3% | . | . | . | .
OC(c1cc(-c2ccc(C(F)(F)F)cc2)nc(C(F)(F)F)c1)C1CCCCN1 (centres undefined) | 3.2µM* | -84% | 2.8µM* | . | ? | 6.5µM* | 23µM* | 23µM* | ?
O=C1C(Nc2ccccc2)=C(NS(=O)(=O)c2ccccc2)C(=O)c2ccccc21 | i | -54% | 6.3µM* | 4% | 1% | ? | -29% | 4% | 2%
CC(NC(=O)CC(c1ccccc1)c1cc(Cl)ccc1O)c1ccccc1 (centres undefined) | ? | -1% | 16µM* | -1% | -17% | ? | 23µM* | 18µM* | 57%
C[C@H](CO)N1C[C@H](C)[C@@H](CN(C)C(=O)Nc2ccc(C(F)(F)F)cc2)Oc2ccc(NS(=O)(=O)c3ccc(F)cc3)cc2C1=O | ? | -4% | ? | -39% | ? | . | . | . | .
CCN(CC)C(=S)SCc1ccc(C(=O)O)cc1 | . | . | . | . | -18% | . | . | . | .
Cc1c(S(=O)(=O)c2ccccc2)c(NC(=O)C(C)C)n(C(C)C)c1C | . | . | . | . | -5% | . | . | . | .
Cc1ccc2[nH]cc(CCNC(=O)/C=C/c3cccc(F)c3)c2c1 | . | . | . | . | -15% | . | . | . | .
Nc1cccnc1S(=O)(=O)c1ccccc1 | i | -3% | 0% | 11% | 62% | . | . | . | .
CC(C)N(C(=O)[C@H]1C[C@H](CC(=O)NCC23CC4CC(CC(C4)C2)C3)C(=O)N2CCc3c([nH]c4ccc(Cl)cc34)[C@]12C)C(C)C | ? | -76% | 8.9µM* | ? | -17% | 12µM* | ? | 13µM* | 53%
CNc1nc(NCCOc2ccccc2)c2sccc2n1 | ? | -11% | ? | -22% | . | . | . | . | .
COc1ccc(/C=C/C(=O)c2ccc([N+](=O)[O-])o2)cc1 | ? | -58% | ? | ? | -23% | . | . | . | .
O=C(Oc1c(CN2CCOCC2)cc(Cl)c2cccnc12)c1ccccc1Br | ? | -136% | 3.2µM* | . | -1% | -11% | ? | ? | 1%

Screens deposited in PubChem by National Center for Advancing Translational Sciences (NCATS).
